Most compounds without a hit are left out; they make up all but 19% or so of the library.
HT1080-NT tox = kills 2HG-producing HT-1080-NT fibrosarcoma cells. HT-1080-NT fibrosarcoma viability, CellTiter-Glo ATP luminescence, 48 h. Potency, µM (series often up to 46.1 µM), for the others: at the top dose activity, negative = less viability, actives largely listed as cytotoxic. actives 1.6% (n = 360,000). AID 686970;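 also: NT is the 2HG producing partner of a matched IDH1 knockdown line; potency is read from the fitted curve at half-maximal effect; 0% = DMSO-treated cells and -100% = media-only wells without cells; nearly all actives have a fitted effect of over 55% in size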
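Fibrosarcoma NT cells, 750 per well in 5% FBS RPMI, were exposed to compound for 48 hours. Viability: CellTiter-Glo luminescence.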
IL-1B inflam inh = inflammasome signaling inhibition, IL-1 beta readout; THP-1 LPS/ATP IL-1B secretion, AlphaLISA, 16 h; stronger effect = lower value; actives 4.7% (n = 360,000); activity change, % at 57.5 µM; AID 743279; in the data active = activity change below about -50%; inconclusive = mostly about -30% to -49%
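THP-1 cells pretreated 1 hr with compounds (up to 57.5 uM final), then stimulated with LPS (250 ng/mL final) plus ATP (1.25 mM final); secreted IL-1B measured by AlphaLISA after 16 hr, decreased signal indicating inhibition.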
TDP1 cell CPT = DT40-hTDP1 cell growth loss with CPT | actives 12% (n = 420,000) | chicken DT40 Tdp1-/-;hTDP1 cells + 20 nM CPT, ATP luminescence, 48 h | Potency, µM (doses to about 46.2 µM), for inactives: top-dose activity change, negative = growth inhibition, hits mostly inhibitors; also: potency is read from the fitted curve at half-maximal effect; nearly all actives have a fitted effect of over 55% in size
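Chicken DT40 Tdp1-/- cells stably complemented with human TDP1 were seeded at 400 cells/well in medium containing 20 nM camptothecin, exposed to pin-transferred compounds, and grown at 37 °C for at least 48 hr. Viability was read as ATP luminescence.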
ELG1 DNA repair = ELG1-dependent DNA repair inhibition | HEK293T ELG1-luciferase reporter, luminescence, 16 h; DNA damage induced by 5-fluorouridine | Potency, µM (highest dose often 46.1 µM), without a hit: at the highest dose activity change, negative = inhibition, hits mostly inhibitors | actives 2.3% (n = 330,000); also: potency is read from the fitted curve at half-maximal effect; nearly all actives have a fitted effect of over 55% in size
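Reporter activity after DNA damage by 5-fluorouridine is monitored. Compound-treated cells incubate 16 hr at 37 °C, then ONE-Glo is added for 30 min before luminescence reading.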
HT1080 IDH1KD tx = HT-1080 IDH1 knockdown cell toxicity (counter line) | actives 2% (n = 360,000) | Potency, µM (top dose mostly 46.1 µM), for inactives: at the highest dose activity, negative = toxicity, hits mostly cytotoxic | HT-1080 IDH1 knockdown viability, ATP luminescence, 48 h;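 also: potency is read from the fitted curve at half-maximal effect; 0% = DMSO wells and -100% = cell-free medium wells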
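Using the IDH1-knockdown HT-1080 line run in the same batch and compound series as the NT line, viability after 48 h at 37 °C was determined by CellTiter-Glo luminescence and expressed as % activity.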
DT40 TDP1 no CPT = qHTS for Inhibitors of human tyrosyl-DNA phosphodiesterase 1 (TDP1): qHTS in cells in absence of CPT. AID 686978, 2013. Potency, µM (doses to about 46.2 µM), for inactives: top-dose activity change, negative = growth inhibition, hits mostly inhibitors. DT40 Tdp1-/- hTDP1 cells, no CPT, ATP luminescence, 48 h. actives 15% (n = 420,000); also: potency is read from the fitted curve at half-maximal effect; nearly all actives have a fitted effect of over 55% in size
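Compound effects on proliferation are scored in DT40 Tdp1-/-;hTDP1 cells in the absence of CPT. ATP levels (CellTiter-Glo luminescence) are recorded after a ≥48 hr, 37 °C incubation.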
* marks the source's active call; other numbers are inactive results; u = inconclusive; x = no result shown; [ ] = dose if it differs, or a comment. Unless noted, calls follow the shape of the dose curve; as a rule, active = well fitted curve in the direction sought with a large enough effect; inconclusive = small, poorly fitted or top-dose-only effect, or another doubt; inactive = no such curve, though single readings can be large; an effect the other way counts as inactive or inconclusive. Unless noted, % is scaled to controls: 0 for no effect and ±100 for the full control effect.

SMILES | HT1080-NT tox | IL-1B inflam inh | TDP1 cell CPT | ELG1 DNA repair | HT1080 IDH1KD tx | DT40 TDP1 no CPT
CCC(C)NC(=O)Cn1c(=O)sc2ccccc21 (stereo unspecified) | u | -17.7 | 28.3% | u | 13.3% | -14.3%
C=CCc1cc(/C=C2/NC(=O)NC2=O)cc(OCC)c1O | -17.1% | 11.9 | 4.0% | u | -4.5% | u
Cn1cc(C(=O)C(=O)N2CCc3ccccc32)c2ccccc21 | 0.0% | 0.0 | -17.3% | u | -0.9% | -19.2%
CCC(c1nnnn1C1CCCC1)N1CCN(c2cccc(OC)c2)CC1 (stereo unspecified) | 14.1% | -2.7 | u | -11.2% | 2.3% | 16.4µM*
CCN(C(=O)COC(=O)CCCOc1ccc(Cl)cc1C)c1c(N)n(Cc2ccccc2)c(=O)[nH]c1=O | u | 3.6 | 14.6µM* | x | -2.9% | 16.4µM*
CC(C)(C)c1ccc(C(=O)N2CCN(CCNC(=O)C(=O)NCc3ccc(Cl)cc3)CC2)cc1 | u | -67.3* | 14.6µM* | 11.6µM* | u | 20.6µM*
O=C(O)c1ccc(NC(=O)[C@H](Cc2ccc(O)cc2)NC(=O)c2ccccc2)cc1 | x | x | -13.7% | x | x | -1.4%
Cc1cccc(S(=O)(=O)c2cn(Cc3ccc(F)cc3)c3cc(N4CCCCC4)c(F)cc3c2=O)c1 | x | x | -3.3% | x | x | -5.5%
CC1(C)O[C@@H]1COc1c2ccoc2cc2oc(=O)ccc12 | 2.8% | -2.0 | 11.6µM* | -5.6% | 4.0% | 18.4µM*
COc1cccc2c1C(=O)c1c(O)c3c(c(O)c1C2=O)C[C@@](O)(C(C)=O)C[C@@H]3O[C@H]1C[C@H](N)[C@H](O)[C@H](C)O1 | 0.0731µM* | -110.2* | 0.0206µM* | 3.26µM* | 0.146µM* | 0.0058µM*
N#CC(c1ccc(F)cc1)c1ccc(C(=O)c2ccc(F)cc2)cc1 (stereo unspecified) | -14.2% | u | u | u | -13.3% | 20.6µM*
CN(CC(=O)Nc1ccccc1Cl)C(=O)COC(=O)CSc1ccc(Cl)cc1 | -3.3%[9.24 µM] | 5.6 | -21.4% | 0.0% | -0.4% | 8.9%
COc1ccc(Cl)cc1NC(=O)CSc1nnc(Cc2cccn2C)n1-c1ccc(F)cc1 | u | -8.1 | 25.9µM* | -28.2% | -25.9% | u
CNC(=O)c1sccc1SCc1ccc(Cl)cc1Cl | -8.0% | 0.0 | 20.6µM* | -10.9% | -21.0% | 18.4µM*
CCOC(=O)N1CCN(S(=O)(=O)N2CCCC(C(=O)NCc3ccc(C)cc3)C2)CC1 (stereo unspecified) | 1.0% | -14.9 | u | x | 7.5% | u
CCCCCCN1CCN(C2CN(Cc3cn(Cc4ccc(Cl)cc4)nn3)S(=O)(=O)C2)CC1 (stereo unspecified) | u | -0.8 | 23.1µM* | x | u | 16.4µM*
CC(C)(C)c1ccc(C(=O)N/N=C/c2cccc(Cl)c2)cc1 | u | u | u | u | u | 16.4µM*
COc1ccc(Oc2ncc3nc(CCc4ccccc4)c(=O)n(C[C@H]4CCCO4)c3n2)cc1 | x | x | u | x | x | -12.1%
O=C(N/N=C/c1ccsc1)c1cc(-c2ccncc2)nc2ccccc12 | 4.61µM* | 3.9 | 3.66µM* | 2.8% | u | 3.26µM*
O=C(NCC(=O)N1CCC(Cc2ccccc2)CC1)c1ccc(Cl)cc1 | -2.9% | -52.0* | 16.4µM* | -2.8% | 0.1% | u
Cc1cccc(C(=O)N2CCc3cc(CNC(=O)c4cc5ccccc5[nH]4)ccc32)c1 | x | x | -18.1% | x | x | -8.4%
COc1ccc(OCCOC(=O)CNC(=O)c2ccc(Cl)cc2Cl)cc1 | -4.1% | 7.8 | -18.1% | u | -0.9% | -4.4%
COc1ccc(-c2nc3cc(C)c(Br)c(C)n3c2Cc2ccccc2C(F)(F)F)cc1OC | 15.1% | -5.3 | -29.3% | x | 9.9% | u
O=C(CC(=O)c1ccccc1)Nc1ccc([N+](=O)[O-])cc1 | -8.3% | u | 23.1µM* | x | -25.0% | u
CCOc1ccc(C(=O)NCC(c2ccc3c(c2)OCO3)N2CCN(C)CC2)cc1 (stereo unspecified) | x | x | 0.1% | x | x | 0.6%
SMILES | HT1080-NT tox | IL-1B inflam inh | TDP1 cell CPT | ELG1 DNA repair | HT1080 IDH1KD tx | DT40 TDP1 no CPT
O=C(O)C(Cc1ccccc1[N+](=O)[O-])N1C(=O)c2ccccc2C1=O (stereo unspecified) | -2.5% | 37.5 | -0.8% | x | 7.6% | -10.7%
Clc1cccc(Sc2ccc(-c3ccccn3)s2)c1 | 1.7% | 0.0 | 2.4% | 7.6% | 2.7% | -16.2%
COc1cc(=O)n2c(c1C(=O)N(C)Cc1nccs1)CCN(Cc1cc3ccccc3s1)CC2 | x | x | -107.4% | x | x | u
O=C(CCOc1ccccc1)Nc1ccnn1C1CCN(CCc2ccccc2)CC1 | -5.8% | -51.5* | u | 6.6% | -2.0% | -25.5%
Cc1ccc2cc(C#N)c(N3CCN(C)CC3)nc2c1 | -1.7% | -9.4 | -4.8% | -0.9% | 0.3% | -11.2%
COc1ccccc1C(=O)NC(=S)Nc1ccc(NC(=O)c2cccs2)cc1 | -13.5% | -12.6 | -29.6% | u | -9.0% | -5.2%
CCC(C)(C)C1CCc2[nH]nc(C(=O)NCCCNC(=O)OC(C)(C)C)c2C1 (stereo unspecified) | -6.1% | 47.8 | u | u | -3.7% | 18.4µM*
CCCNC(=O)c1cc(C2CCCCN2S(=O)(=O)c2ccc(OC)cc2)on1 (stereo unspecified) | 9.7% | 1.7 | -37.8% | x | 2.8% | u
Cc1ccc(C)c(NC(=S)NNc2ccc(F)cc2F)c1 | 25.9µM* | -100.3* | u | -0.5% | 25.9µM* | u
CC1CCCN(CCOCCOc2ccc(Cl)cc2Br)C1 (stereo unspecified) | 22.4µM* | u | u | -2.1% | 11.2µM* | 17.8µM*
CCOc1ccccc1NC(=O)c1cccc2c1C(=O)N(C1CCCCC1)C2 | 15.7% | u | u | u | -2.2% | 13µM*
COc1ccc(C(=O)COC(=O)CNS(=O)(=O)c2ccc(C)cc2)cc1 | -0.2% | 13.4 | -8.1% | 20.6% | -5.2% | -4.8%
